In PubChem BioAssay (NCI):
Where “and” joins values, the source holds several entries; their conditions need not be identical. Identical values can stand only once. This is part of a sample that, as a whole, favours compounds with a hit. Of some 83,000 tested, about 20% had one in any assay.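 Cells were grown in 96-well plates and exposed to the test compound at a single concentration for 48 hours; results are reported as percent growth, with values below 10 considered active.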 Unmarked numbers belong to inactive results. Calls of active or inactive are those of the source.

These compounds were tested on MDA-MB-468 breast (assay: NCI-60 one-dose screen, 48 h (100 = growth as untreated, 0 = no growth, -100 = all killed)). Conditions: 10 µM.
Description: Growth inhibition of the MDA-MB-468 human Breast tumor cell line is measured as a screen for anti-cancer activity. Cells are grown in 96 well plates and exposed to the test compound for 48 hours. Compounds are tested at a single concentration, which is 10^-5 M for most compounds. The reported endpoint is percent growth (GI% or GIPRCNT), where numbers from 0 - 100% represent growth inhibition, and numbers from -100% - 0 represent cell death. For example, a value of 40 represents 60% growth inhibition. A value of 0 means no net growth occurred over the course of the experiment. A value of -40 indicates 40% of cells at the beginning of the experiment died by the end of the experiment. A value of -100 means all cells are dead at the end of the experiment.
NCI-60 Human Tumor Cell Lines Screen was performed using the standard one-dose NCI protocol, which is described in more detail at https://dtp.cancer.gov/discovery_development/nci-60/default.htm.
Compounds with GIPRCNT values below 10 were considered active. Activity score was based on GIPRCNT using the following formula: […]
Score is 0 for GIPRCNT values of 100 or above, 50 for GIPRCNT values of 0, and 100 for GIPRCNT values of -100.

| Structure (SMILES) | growth |
| --- | --- |
| COc1cc(OC(F)(F)F)ccc1C(=O)Nc1sc2c(c1C#N)CCC(=O)C2 | 77.7% |
| CN(C)c1ccc(/C=C/c2nc3ccccc3c(=O)n2CC(=O)Nc2ccccc2)cc1 | -4.96% (active) |
| Cc1cc(C)nc(NS(=O)(=O)c2ccc(N/C(N)=N/c3nccc(-c4ccccc4)n3)cc2)n1 | 64.2% |
| O=C(Nc1cccc(-c2cn(-c3ccc4oc(=O)ccc4c3)nn2)c1)Nc1cc(C(F)(F)F)cc(C(F)(F)F)c1 | -23.3% (active) |
| CN1C(=O)N(C)C2SC(N/N=C/c3cccs3)=NC21 (stereo not given) | -22.8% (active) |
| O=C(Cc1ccc2c(c1)CN(C1CCC(=O)NC1=O)C2=O)NCc1cccc2ccccc12 (stereo not given) | -69.2% (active) |
| COc1cc2c3c(n(CCCNC(C)C)c(=O)c2cc1OC)-c1nc2c(cc1C3=O)OCO2 | -9.99% (active) |
| Cc1nc2c(cnn2-c2ccccc2)c(=O)n1-c1ccc(NC(=O)c2ccc(F)cc2)cc1 | 14.5% |
| Cc1ccc(/C=C/C(=O)c2ccc(NC(=O)CSc3nnc(-c4c[nH]c5ccccc45)n3-c3ccccc3)cc2)c(C)c1 | 22% |
| COc1ccc(-c2ccc(/C=N/NC(=O)c3[nH]c4ccc(Br)cc4c3-c3ccccc3)o2)cc1 | -2.91% (active) |
| CCOC(=O)C1NN(c2ccc(S(N)(=O)=O)cc2)c2nc3nc(-c4cccs4)cc(-c4cccs4)c3c(=O)n21 (stereo not given) | 99.5% |
| COc1ccc(N2N=C(c3ccc4c(c3)OCCO4)CC2c2cccc(NC(=O)CCCNS(=O)(=O)c3ccc(F)cc3)c2)cc1 (stereo not given) | 60.8% |
| CN1CCN(c2ccc(C(=O)/C=C/c3cc(Br)ccc3F)cc2)CC1 | -13.3% (active) |
| COc1cccc(-c2ccnc(/N=C(\N)Nc3ccc(S(=O)(=O)Nc4nc(C)cc(C)n4)cc3)n2)c1 | 115% |
| CCCn1c(=O)c2[nH]c(-c3ccc(OCc4nc5ccc(C#N)cc5[nH]4)cc3)nc2n(CCC)c1=O | 65.9% |
| CCCCOc1ccc(Nc2nc3ccccc3nc2Nc2ccc(OCCCC)cc2)cc1 | 73.8% |
| Cc1ccc(-c2nc3ccc(C(=O)N=Nc4c(O)[nH]c5ccc(Br)cc45)cc3[nH]2)cc1 | 62.5% |
| O=C(Nc1cc(Cl)cc(Cl)c1)Nc1cc(Cl)cc(Cl)c1 | -40.1% (active) |
| Brc1ccc(N/N=C/c2c[nH]c3ccccc23)nc1 | -35.5% (active) |
| Cc1ccc2nc3c(nc2c1)c1cc(I)ccc1n3CCN(C)C | 5.08% (active) |

| Structure (SMILES) | growth |
| --- | --- |
| CCOC(=O)c1sc(N/N=C(\C)c2ccc3c(c2)Nc2ccccc2S3)nc1C | 8.47% (active) |
| N#Cc1ccc(NC(=O)CSc2ccc(-c3ccc(Br)cc3)nn2)cc1 | 62.5% |
| COc1ccc(C(=O)Nc2ccc(-c3ccc4c(c3)NC(=O)/C4=C\c3ccc[nH]3)cc2)cc1 | -70% (active) |
| COc1cc(/C=C/C(=O)c2ccc(NC(=O)CN3C(=O)NC(C)(c4ccccc4)C3=O)cc2)cc(OC)c1OC (stereo not given) | -23.1% (active) |
| O=S(=O)(Nc1ncccn1)c1ccc(-n2c(-c3ccc(Br)cc3)nc(-c3ccccc3)c2-c2ccccc2)cc1 | 24.3% |
| COC(=O)c1c(C(=O)OC)c2n(c1C)[C@@H]([C@@H](C)[C@H]1CC[C@H]3[C@@H]4CCC5=CC(=O)CC[C@]5(C)[C@H]4CC[C@]13C)SC2 | 11.2% |
| Cc1ccc([N+](=O)[O-])c(C(=O)Nc2ccc(-c3ccc4c(c3)NC(=O)/C4=C\c3ccc[nH]3)cc2)c1 | -28.9% (active) |
| COc1ccc2[nH]c(=O)c(CSc3ccc(Nc4nccc(-c5ccc(Cl)cc5)n4)cc3)cc2c1 | 97.9% |
| COC(=O)C(Cc1ccc(O)c(O)c1)NC(=O)C(CSC/C=C(\C)CCCC(C)CCCC(C)CCCC(C)C)NC(C)=O (stereo not given) | 6.4% (active) |
| CCCn1c(=O)c2[nH]c(-c3ccc(OCc4nc5ccc(C(F)(F)F)cc5[nH]4)cc3)nc2n(CCC)c1=O | 30.8% |
| O=c1oc2ccccc2cc1-c1csc(N=Nc2c(O)[nH]c3ccc(Br)cc23)n1 | 95.2% and 64.3% |
| COc1ccc2ncc(C#Cc3cncc(C(=O)Nc4ccc(CN5CCN(C)CC5)c(C(F)(F)F)c4)c3)n2n1 | -91.1% (active) |
| COc1ccccc1[C@H]1C(C(=O)c2ccc(Cl)cc2)C2(N[C@@H]1c1ccccc1)C(=O)Nc1ccc(Cl)cc12 (stereo not given in full) | -43.9% (active) |
| O=c1[nH]c2ccc(Cl)cc2cc1CSc1ccc(Nc2nccc(-c3ccc(Cl)cc3)n2)cc1 | -20.1% (active) |
| Cc1ccc(-c2cc(C(=O)N=Nc3c(O)[nH]c4ccccc34)c3ccccc3n2)cc1 | 26.3% |
| O=C(CSc1nnc(-c2c[nH]c3ccccc23)n1-c1ccccc1)c1ccc(Cl)cc1 | 46.4% |
| O=c1oc2ccc(-c3ccc(F)cc3F)cc2c(=O)n1-c1ccc(Cl)c(C(F)(F)F)c1 | 3.54% (active) and -40.4% (active) |
| N#Cc1c(-c2ccc(Cl)cc2)cc(-c2ccccc2)nc1OCc1ccccc1 | 65.4% |
| COc1ccc2[nH]c(O)c(N=NC(=O)c3cc(-c4ccc(C)cc4)nc4ccccc34)c2c1 | 76.2% |
| CC(C)CCSc1nc(NC2CC2)c(C#N)c(-c2ccc(C(C)C)cc2)n1 | 106% |
